Screens (PubChem BioAssay)
Sampled rows, rich in hits. Any-hit rate of the full collection: about 4.8%.
AI-2 QS mod: modulators of Vibrio harveyi AI-2 quorum sensing system; Vibrio harveyi JMH597 AI-2 luminescence/OD600 ratio, 9 h; stronger effect = lower value; strain lacks LuxN and CqsS sensors; 0 = neutral-control median; activity change, % at 7.5 µM; hit rate 0.4% among 300,000; AID 2094; in the data active = activity change below about -75%, passing the limit was not always enough;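 also: luminescence divided by OD600 gain over 9 h not by final OD600 alone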
Mot1-301 SUMO: blocks SUMOylation pathway, rescuing yeast Mot1-301 growth | S. cerevisiae Mot1-301 growth rescue, ATP luminescence, 38.5C; percent above DMSO median, 100 means doubled | growth rescue, % at 18.8 µM | hit rate 1% among 320,000;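 active = every valid replicate shows activation above 250% relative to neutral control wells; inactive = the rest, any valid replicate at or below 250%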
HIF act: HIF pathway transcriptional activation; U2OS HRE-luciferase reporter, luminescence; normalized: DMSO 0%, desferrioxamine 100%; activation, % at 7.5 µM (by protocol); hit rate 0.32% among 300,000;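 active = mean activation of at least 10% of the iron chelator positive control signal, with at least half of replicates also reaching 10%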
ALR inh: blocks human ALR sulfhydryl oxidase activity | P55789 | purified ALR, DTT oxidation, H2O2 HRP-luminol luminescence | inhibition, % (test concentration not listed) | hit rate 3.8% among 290,000 | AID 485317;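 active = mean replicate inhibition above about 79%, with every replicate also reaching it, limit read from the data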
Target sequence (P55789 whole entry, looked up): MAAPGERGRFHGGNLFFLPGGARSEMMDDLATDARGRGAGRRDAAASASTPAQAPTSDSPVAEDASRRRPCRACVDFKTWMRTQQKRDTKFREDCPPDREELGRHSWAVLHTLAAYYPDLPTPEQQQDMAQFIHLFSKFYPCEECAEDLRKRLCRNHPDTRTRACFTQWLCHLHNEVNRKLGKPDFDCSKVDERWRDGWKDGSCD
A number is an active result; n = inactive; u = inconclusive; x = not tested or not shown.

SMILES | AI-2 QS mod | Mot1-301 SUMO | HIF act | ALR inh
O=C(CN1CCN(c2ccc(F)cc2)CC1)c1ccc(O)cc1O | n | n | n | n
CCOC(=O)N1CCN(C(=O)c2c[nH]c3ccc(S(=O)(=O)N(C)c4ccc(OCC)cc4)cc3c2=O)CC1 | n | n | n | n
C=CC[n+]1ccn(-c2nc3ccccc3nc2[N-]S(=O)(=O)c2cccs2)c1 | n | n | n | 95
COCCN(C(=O)CSc1ccc2c(c1)OCCO2)c1c(N)n(CC(C)C)c(=O)[nH]c1=O | x | n | x | 94
COc1cc(-c2nc3cnccn3c2Nc2ccc(C)cc2)ccc1O | n | n | n | 99.5
CC(=O)c1cccc(OC(=O)c2cc(S(=O)(=O)N3CCOCC3)ccc2N2CCCC2)c1 | x | n | x | n
Cc1ccc(S(=O)(=O)N2CCC3(CC2)OCCO3)cc1 | n | n | n | n
COc1ccc(N2CCN(C(c3cccs3)C(C)NC(=O)C(=O)N3CCCCC3)CC2)cc1 (stereo unspecified) | n | n | n | 98
COc1ccc(N2CCN(C(=O)c3c(Cl)cnn3C)CC2)cc1 | n | n | n | 98.8
Fc1ccc(Nc2c3c(nc4ccccc24)CCC3)cc1 | n | n | n | 95
O=C(CCC(=O)N1CCN(c2cccc(Cl)c2)CC1)N1CCN(c2ccccc2)CC1 | n | n | n | 98.5
O=C(O)c1cc(O)ccc1NC(=O)c1cccc2ccccc12 | n | n | n | 96
Cc1cc(NC(=O)COC(=O)CNS(=O)(=O)c2c(F)cc(F)cc2Br)no1 | x | n | x | n
CSCCC(NC(=O)c1ccc([N+](=O)[O-])cc1Cl)C(=O)OC(C)C(=O)NCc1ccco1 (stereo unspecified) | n | n | n | n
Cc1ccc(-c2nc(CS(=O)CC(=O)NCc3ccco3)c(C)o2)cc1 (stereo unspecified) | x | n | n | 99
CC1CCCC(NC(=O)COC(=O)CSc2ccc3ccccc3c2)C1C (stereo unspecified) | n | n | n | 99
CC(C)(C)CC(C)(C)NC(=O)CSCC(=O)Nc1ccc2ccccc2c1 | n | n | n | 99
CS(=O)(=O)Nc1ccc(C(=O)NCc2cccnc2)cc1 | n | n | n | n
COc1ccc(NC(=O)CSc2nncs2)cc1S(=O)(=O)N1CCCCC1 | x | n | x | n
Cc1cccc(C(=O)NC(=S)NNC(=O)c2ccccc2Cl)c1 | n | n | n | 98
Oc1ccccc1CNc1cnc2ccccc2c1 | n | n | n | 85.9
O=C(CNC(=O)C1CCCCC1)NCCCO | n | n | n | n
O=[N+]([O-])c1ccc(-c2c[nH]c(=S)[nH]2)cc1 | n | n | n | 98.1
Cc1nc2ccc(NC(=O)[C@H](C)N3C(=O)C4CC=CCC4C3=O)cc2s1 (stereo partly specified) | x | n | x | x
CN1CCN(/N=C/c2ccc(N(c3ccccc3)c3ccccc3)cc2)CC1 | n | n | n | 96
SMILES | AI-2 QS mod | Mot1-301 SUMO | HIF act | ALR inh
CC(=O)N(O)CCCCCNC(=O)CCC(=O)N(O)CCCCCNC(=O)CCC(=O)N(O)CCCCCN | n | n | 19 | n
O=C(c1ccc2c(c1)N(Cc1ccccc1)CCS2)N1CCCCC1 | n | n | n | 99
Cc1cccc(NC(=O)CSc2nc(=O)n(CCCN3CCOCC3)c3c2CCCC3)c1 | n | n | n | 97.6
CC(C)(C)c1ccc(C(=O)N/N=C/c2ccccn2)cc1 | n | n | n | n
CC(C)CC(=O)Nc1nnc(S(=O)(=O)N(C)Cc2ccco2)s1 | n | n | n | n
O=C(NCc1ccco1)C1CC(=O)N(c2ccc(O)cc2)C1 (stereo unspecified) | n | n | n | 99
CCOC(=O)C1CCCN(c2c(NCCc3cccc(C)c3)c(=O)c2=O)C1 (stereo unspecified) | n | n | n | n
CCN1C(=O)c2ccc(C(=O)Nc3ccc(O)cc3C)cc2C1=O | n | n | n | 99.0
CCCCCCSc1ccc([C@@H]2[C@H]3C(=O)N(CC)C(=O)[C@H]3[C@]3(C(=O)OC)CCCN23)cc1 | x | n | x | n
S=c1[nH]nc(Nc2ccc(Cl)cc2)s1 | n | n | n | x
COc1ccc(/C=C2\N=C3CCCCCN3C2=O)cc1OC | n | n | n | n
COc1ccc(-c2cn3c4c(sc3n2)CCCC4)cc1 | n | n | n | 96
Cc1ccc(NC(=O)CN2C(=O)S/C(=C\c3ccc(OCC(=O)O)c(Br)c3)C2=O)cc1 | n | n | n | n
COc1ccc(N=C(N(C)C)P(=O)(N(C)C)N(C)C)cc1 | n | n | n | 99
O=C(/C=C/c1cccs1)N1CCN(c2ccc(O)cc2)CC1 | n | n | n | 99.1
COc1ccc2oc(=O)c(C(=O)NC3CCCCCC3)cc2c1 | n | n | 9.9 | n
c1ccc(NNC2=NCCS2)cc1 | n | n | n | 91
COc1cccc(Nc2ccc(C(=O)O)cc2N)c1 | n | n | n | 99
CCN(Cc1ccc(O)cc1)CC1CCCN(CCc2cccc(F)c2)C1 (stereo unspecified) | n | n | n | x
CCN(CC(=O)Nc1c(F)cccc1F)C(=O)C1CC(=O)N(CCc2ccc(OC)c(OC)c2)C1 (stereo unspecified) | x | n | x | n
CCOC(=O)/C=C/C(=O)OCC(=O)Nc1ccc(Cl)cc1Cl | n | n | n | 96
C/C(N)=C(/C#N)C(=O)COC(=O)C1CCN(S(=O)(=O)c2cccs2)CC1 | x | n | x | n
COCCNC(=S)Nc1ccc(N2CCCCC2)cc1 | n | n | n | 99
O=C(NCCc1ccccc1)C1CCCN1S(=O)(=O)c1ccc(Cl)cc1 (stereo unspecified) | n | n | n | n
Cc1c(NC(=O)c2cc(-n3cnnc3)ccc2Cl)cccc1-c1nc2ccccc2s1 | n | n | n | 88
SMILES | AI-2 QS mod | Mot1-301 SUMO | HIF act | ALR inh
COc1cc(/C=N/NC(=O)CCn2c3ccccc3c3ccccc32)ccc1O | n | n | n | n
C=CCn1c(NCc2ccc(N(C)C)cc2)nc2ccccc21 | n | n | n | 99
C=CCNC(=O)c1onc(CSc2cc(C)ccc2C)c1C(=O)O | n | n | n | 86
COc1ccc(NC(=O)c2cccnc2N2CCCC2)cc1 | n | n | n | 99
CCn1c(C)c(C(C)=O)c(N2CCN(c3cccc(Cl)c3)CC2)nc1=S | n | 584.6 | n | n
CC1(C2CC2)NC(=O)N(CC(=O)NCc2ccc(Cl)cc2Cl)C1=O (stereo unspecified) | x | n | x | n
C=C(C)CNC(=S)N/N=C/c1ccc(N2CCOCC2)cc1 | n | n | n | u
c1cc2cn[nH]c2cc1NC1CCCCCC1 | n | n | n | 99.0
COc1ccc(N2CCN(C(=O)CSc3nc4nc(C)cc(C)n4n3)CC2)cc1 | x | n | x | x
COc1ccc(N2CCN(C3CC(=O)N(Cc4ccccc4)C3=O)CC2)cc1 (stereo unspecified) | n | n | n | 92
COc1ccc(-c2noc(CN(C)C(=O)c3ccoc3C)n2)cc1 | n | n | n | x
COc1ccc(-c2nc(CS(=O)(=O)CC(=O)NCc3ccc(F)cc3)c(C)o2)cc1 | n | n | n | n
Cc1ccc(NC(=O)c2cc(S(=O)(=O)N(C)C)ccc2N2CCCC2)cc1F | n | n | n | n
CC(c1nnc(SCC(=O)Nc2cccnc2Cl)n1Cc1ccccc1)N(C)C (stereo unspecified) | n | n | n | 86.8
CCc1c(O)nc(SCC(=O)Nc2ccccc2C)n(-c2ccc(C)cc2)c1=O | n | n | n | u
